Measured values published in PubChem BioAssay (NCATS).
Values joined by “and” are separate entries in the source; they are usually repeats but may differ in a detail not shown here. Equal entries are not always repeated. Results filed as inconclusive are left out. Active and inactive are the calls of the source. The call rests on the fitted dose curve; in most records, active means well fitted cell-killing curve with a large enough effect; inconclusive means small, poorly fitted or top-dose-only effect; inactive means no such curve, though single readings can be large or run the other way.

Assay: qHTS of pediatric cancer cell lines to identify multiple opportunities for drug repurposing: Primary screen for LAN-5 cells (AID 1347100)
Settings: LAN-5 neuroblastoma viability, CellTiter-Glo luminescence, 48 h; series mostly up to 46 µM; activity change, negative = cytotoxic: at the top concentration
Excerpt: Drug repurposing or repositioning has been offered as a strategy for drug development in oncology programs. This approach has special potential for childhood cancers and other rare or orphan diseases, where the expected return on new drug development has been a disincentive to pharmaceuticals.
In this project we exploit the poly-pharmacology of drugs to discover new indications via phenotypic screening of a panel of 19 well-characterized cell lines derived from solid tumors seen in children and adolescents. The goal is to identify approved drugs with previously unrecognized anticancer properties that has the potential to reveal new mechanisms and biological processes involved in carcinogenesis or drug resistance. We employed a titration-based paradigm (quantitative high-throughput screening or qHTS), where all compounds were tested at multiple concentrations for their effect on cell viability. Concentration-response curves (CRCs) were derived directly from the primary screen, and both potency and efficacy values were used to identify compounds with robust bioactivity profiles. We screened the NIH Chemical Genomics Center (NCGC) Pharmaceutical Collection (NPC) and Mechanism Interrogation Plate (MIPE) small molecule collections of approved and investigational compounds against these cell lines; and measured metabolically active cells after 48 hours of compound treatment as a proxy for cell viability.
Assay Submitter: Nathalia J. Martinez, National Center for Advancing Translational Sciences, National Institutes of Health, Rockville, MD, USA; email: natalia.martinez@nih.gov
[1] Shen, M et al. Quantitative high-throughput phenotypic screening of pediatric cancer cell lines identifies multiple opportunities for drug repurposing. Oncotarget 2017 Dec 19;9(4):4758-4772. PMID 29435139.
The cells were obtained from University of North Carolina (UNC), Pediatric Preclinical Testing Program (PPT), and Coriell Institute (CI).
qHTS cell viability assay:
Cells were assayed in growth media at a density of 500-1,000 cells/well. Five microliters of cells were dispensed into 1,536-well, white, solid-bottom, TC-treated plates (Greiner Bio One) using a multidrop dispenser and incubated at 37 degrees C, 5% CO2, under a humidified atmosphere for 5 hours. Twenty-three nanoliters of compounds and controls (neutral control DMSO or positive control bortezomib at final concentration of 2.3 µM) were subsequently transferred by Kalypsys pintool. For primary screens, the MIPE collection was tested at 11-point dilutions (final concentrations range from 0.78 nM to 46 µM) and the NPC collection at 8-point dilutions (final concentrations range from 0.59 nM to 46 µM). Compounds tested in follow-up screens were assayed at 11-point dilutions. Cells were incubated for 48 hours, followed by addition of 3 µL of CellTiter-Glo (Promega). After a 15 min incubation at room temperature, samples were analyzed for luminescence intensity using a ViewLux High-throughput CCD imager equipped with clear filters.
Potency means the concentration at half of the fitted maximal effect.

Compound	Potency	activity change, negative = cytotoxic
COC(=O)N[C@H](C(=O)N[C@@H](Cc1ccccc1)[C@@H](O)CN(Cc1ccc(-c2ccccn2)cc1)NC(=O)[C@@H](NC(=O)OC)C(C)(C)C)C(C)(C)C	inactive	
Cc1nccn1CC1CCc2c(c3ccccc3n2C)C1=O (stereo not given)	inactive	
CN(C)[C@@H](CCOc1cccc2ccccc12)c1ccccc1		-8.67% (inactive)
N=C(N=C(N)N)N1CCOCC1	inactive	
CN1C(C(=O)Nc2ccccn2)=C(O)c2sccc2S1(=O)=O	inactive	
COc1ccc(C2(C#N)CCC(C(=O)O)CC2)cc1OC1CCCC1 (stereo not given)		9.37% (inactive)
N[C@@H](Cc1cc(I)c(Oc2cc(I)c(O)c(I)c2)c(I)c1)C(=O)O	inactive	
Cc1ccc(Nc2nccc(N(C)c3ccc4c(C)n(C)nc4c3)n2)cc1S(N)(=O)=O	18.7 µM (active)	
C[C@H](Cn1cnc2c(N)ncnc21)OCP(=O)(O)O		14.6% (inactive)
Nc1nc(Cl)nc2c1ncn2[C@H]1C[C@H](O)[C@@H](CO)O1	0.418 µM (active)	
CN(C)c1ccc2nc3ccc(=[N+](C)C)cc-3sc2c1	1.68 µM (active)	
Cc1ccc(C)c(OCCCC(C)(C)C(=O)O)c1	inactive	
NNc1nncc2ccccc12	inactive	
O=C(NOCC1CC1)c1ccc(F)c(F)c1Nc1ccc(I)cc1Cl	16.8 µM (active) and 16.6 µM (active)	
CCCCc1ccc2nc(NC(=O)OC)[nH]c2c1	0.0118 µM (active)	
O=c1c(O)c(-c2cc(O)c(O)c(O)c2)oc2cc(O)cc(O)c12		-3.96% (inactive)
CN(C)C(=O)[C@H](O)[C@H](Cc1ccccc1)NC(=O)c1cc2cc(Cl)ccc2[nH]1		1.54% (inactive)
Cc1c(C(=O)NN2CCCCC2)nn(-c2ccc(Cl)cc2Cl)c1-c1ccc(Cl)cc1	3.72 µM (active)	
CC(=O)O[C@H]1C(=O)[C@@]2(C)C([C@H](OC(=O)c3ccccc3)[C@]3(O)C[C@H](OC(=O)[C@H](O)[C@@H](NC(=O)c4ccccc4)c4ccccc4)C(C)=C1C3(C)C)[C@]1(OC(C)=O)CO[C@@H]1C[C@@H]2O (stereo not given in full)	0.001 µM (active)	
CN(C)CCCC1(c2ccc(F)cc2)OCc2cc(C#N)ccc21 (stereo not given)		-7.53% (inactive)

Compound	Potency	activity change, negative = cytotoxic
CCCCCCCCCCCCCCCCCCCCCCO		-5.55% (inactive)
Cc1cc2c(s1)Nc1ccccc1N=C2N1CCN(C)CC1	inactive	
CCOC(=O)c1c(C)n(C)c2ccc(O)cc12	inactive	
Nc1cccc2c1CN(C1CCC(=O)NC1=O)C2=O (stereo not given)	inactive	
Cc1cc(O)c2c(c1)C(=O)c1cc(O)cc(O)c1C2=O		3.02% (inactive)
Cc1cccc(-c2[nH]ncc2-c2ccc3ncccc3n2)n1		7.72% (inactive)
O=C1c2ccccc2-c2n[nH]c3cccc1c23	1.66 µM (active)	
CC[C@]1(O)C[C@H]2CN(CCc3c([nH]c4ccccc34)[C@@](C(=O)OC)(c3cc4c(cc3OC)N(C=O)[C@H]3[C@@](O)(C(=O)OC)[C@H](OC(C)=O)[C@]5(CC)C=CCN6CC[C@]43[C@@H]65)C2)C1	8.3 nM (active) and 59.6 nM (active)	
C=C(c1ccc(C(=O)O)cc1)c1cc2c(cc1C)C(C)(C)CCC2(C)C		-10.6% (inactive)
Nc1cc(C(Cl)=C(Cl)Cl)c(S(N)(=O)=O)cc1S(N)(=O)=O	inactive	
CC(S)C(=O)NCC(=O)O (stereo not given)	inactive	
Oc1ccc(OCc2ccccc2)cc1		10.1% (inactive)
NC(=NCc1ccccc1)NC(=O)c1nc(Cl)c(N)nc1N		1.34% (inactive)
CC1(C)CCC(C)(C)c2cc(NC(=O)c3ccc(C(=O)O)cc3)ccc21		2.6% (inactive)
COc1c2occc2cc2ccc(=O)oc12	inactive	
O=C(NC(Cc1cc(=O)[nH]c2ccccc12)C(=O)O)c1ccc(Cl)cc1 (stereo not given)	inactive	
c1ccc2[nH]c(-c3cscn3)nc2c1	inactive	
O=P(O)(O)C(O)(Cn1ccnc1)P(=O)(O)O		55.2% [at 16.1 µM] (inactive)
Clc1ccc2c(N3CCN(CCCN4CCN(c5ccnc6cc(Cl)ccc56)CC4)CC3)ccnc2c1		-1.5% [at 16.1 µM] (inactive)
Cc1nc(Nc2ncc(C(=O)Nc3c(C)cccc3Cl)s2)cc(N2CCN(CCO)CC2)n1		-20.2% (inactive)
